{"source": "PubChem BioAssay AID2551", "about": "(National Center for Advancing Translational Sciences (NCATS), 2010)", "note": "The campaign covered roughly 310,000 compounds. About 17,000 (5.5%) were called active. Another 11% or so got no clear call; they are omitted. For the sample, actives were picked, then their nearest neighbours and some compounds at random. Values without a mark were called inactive. Calls follow the shape of the dose curve; as a rule, active = well fitted inhibition curve with a large enough effect; inconclusive = small, poorly fitted or top-dose-only effect, or effect the other way; inactive = no such curve, though single readings can be large or run the other way. % is scaled to controls: 0 for no effect and ±100 for the full control effect; potency is read from the fitted curve at half-maximal effect."}
{"biological_target": "Nuclear receptor ROR-gamma (Mus musculus) (UniProt P51450)", "sequence (P51450 whole entry, looked up, the tested form may be a part)": "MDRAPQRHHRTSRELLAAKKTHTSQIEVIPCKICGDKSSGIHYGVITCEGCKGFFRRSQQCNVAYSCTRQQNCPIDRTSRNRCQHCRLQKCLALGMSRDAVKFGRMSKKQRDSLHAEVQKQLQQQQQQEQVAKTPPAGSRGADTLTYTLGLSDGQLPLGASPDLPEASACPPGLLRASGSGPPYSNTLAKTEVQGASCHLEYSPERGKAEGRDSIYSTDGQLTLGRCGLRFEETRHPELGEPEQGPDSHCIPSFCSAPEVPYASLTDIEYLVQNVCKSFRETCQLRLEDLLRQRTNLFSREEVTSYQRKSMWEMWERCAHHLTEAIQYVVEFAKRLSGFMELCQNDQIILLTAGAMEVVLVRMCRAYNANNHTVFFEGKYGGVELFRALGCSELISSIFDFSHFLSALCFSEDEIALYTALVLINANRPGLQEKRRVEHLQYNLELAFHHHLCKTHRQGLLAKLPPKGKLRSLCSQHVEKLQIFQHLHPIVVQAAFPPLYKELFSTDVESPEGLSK", "test": "qHTS for inhibitors of ROR gamma transcriptional activity; also: nearly all actives have a fitted effect of over 60% in size", "settings": "Drosophila S2 Gal4-RORgamma UAS-luciferase reporter, 20 h; series mostly up to 53.6 µM; activity change, negative = inhibition: at the top concentration", "how_it_was_run": "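Drosophila Schneider cells stably carrying a metallothionein-driven Gal4 DBD–ROR gamma fusion and a UAS-Photinus luciferase reporter were exposed to compound for 1 hr, then induced with copper sulfate (700 uM final) for 20 hr at ambient temperature before luminescence reading.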", "units": {"activity change, negative = inhibition": "%"}}
{"molecule": "Cc1ccc(NS(=O)(=O)c2c(C)[nH]c(C)c2C(=O)N2CCCCC2)c(C)c1", "activity change, negative = inhibition": 12.8}
{"molecule": "NC(=O)CN1CCCC1c1ccc2c(c1)OCCO2", "note": "(stereo not drawn)", "activity change, negative = inhibition": -5.36}
{"molecule": "C/C(=N\\NS(=O)(=O)c1ccc(Br)cc1)c1cccs1", "activity change, negative = inhibition": 12.2}
{"molecule": "CCOCCCn1c(SCC(=O)Nc2cc(OC)ccc2OC)nc2ccccc2c1=O", "activity change, negative = inhibition": 2.15}
{"molecule": "CC(C)NC(=S)NN=C1CCCCCCCCCCC1", "Potency": "0.447 µM (active)"}
{"molecule": "Cc1ccc(S(=O)(=O)N(C)C)cc1NC(=O)C1Cc2ccccc2CN1C(=O)c1ccco1", "note": "(stereo not drawn)", "activity change, negative = inhibition": 11}
{"molecule": "Fc1ccc(-c2ccc(NCCN3CCOCC3)nn2)cc1", "activity change, negative = inhibition": 20}
{"molecule": "COC(=O)c1sccc1N/N=C(\\C)c1ccc(F)c(Cl)c1", "activity change, negative = inhibition": 41.7}
{"molecule": "CS(=O)(=O)C1=NN2C(=N)/C(=C\\c3ccc(OCCOc4ccccc4)cc3)C(=O)N=C2S1", "activity change, negative = inhibition": 20}
{"molecule": "COc1ccc2nc(Nc3nc(-c4cc5ccccc5oc4=O)cs3)sc2c1", "Potency": "7.08 µM (active)"}
{"molecule": "S=C(Nc1ccc(Br)cc1Cl)N1CCC2(CC1)OCCO2", "activity change, negative = inhibition": -25.8}
{"molecule": "N#C/C(=C\\c1cccnc1)C(=O)Nc1ccc(SC(F)F)cc1", "activity change, negative = inhibition": -14.4}
{"molecule": "Cn1c(-c2ccco2)nc2cc3ccccc3cc21", "Potency": "6.31 µM (active)"}
{"molecule": "CN(Cc1ccccc1)C(=O)c1ccc(NC2=NC3CS(=O)(=O)CC3S2)cc1", "note": "(stereo not drawn)", "activity change, negative = inhibition": -0.867}
{"molecule": "O=C(Nc1ccccc1-c1nc2ccccc2[nH]c1=O)c1cccs1", "activity change, negative = inhibition": 11.1}
{"molecule": "O=C(NC1CCCC1)c1cc(-c2ccccc2)on1", "activity change, negative = inhibition": -3.27}
{"molecule": "Cc1cc2ccccc2n1CCC(=O)O", "activity change, negative = inhibition": -0.139}
{"molecule": "COc1cc(/C=N/O)cc(Br)c1OCc1cccc(Cl)c1", "Potency": "10 µM (active)"}
{"molecule": "CCOc1ccc2nc(Nc3nc4ccc(NC(C)=O)cc4s3)sc2c1", "Potency": "3.16 µM (active)"}
{"molecule": "COc1ccc(NC(=O)c2sc3nc(C)nc(N4CCN(c5ccccn5)CC4)c3c2C)c(OC)c1", "activity change, negative = inhibition": -30.6}
{"molecule": "Cc1nn(CCCC(=O)NCc2ccccc2Cl)c(=O)c2nccn12", "activity change, negative = inhibition": -3.79}
{"molecule": "COc1ccc(N(C)C(=O)C2CCN(S(=O)(=O)c3cccc4nsnc34)CC2)cc1", "activity change, negative = inhibition": 6.09}
{"molecule": "COc1cccc(C(=O)Nc2ccc(N3CCN(C(=O)c4ccco4)CC3)cc2)c1", "activity change, negative = inhibition": 44.1}
{"molecule": "CN(Cc1ccccc1)CC(O)COc1ccc(CNCc2cc3ccccc3s2)cc1", "note": "(stereo not drawn)", "activity change, negative = inhibition": 5.5}
{"molecule": "COc1ccc(C(=O)NC2CC2)cc1OC1CCN(Cc2ccc(SC)cc2)CC1", "activity change, negative = inhibition": -0.679}
{"molecule": "C/C(=N\\Nc1ccc(S(N)(=O)=O)cc1[N+](=O)[O-])c1cccs1", "activity change, negative = inhibition": -41.7}
{"molecule": "Cc1ccc(-c2csc(NNC(=O)c3ccccc3)n2)cc1", "Potency": "5.01 µM (active)"}
{"molecule": "COC(=O)C1CCN(C(=O)c2ccc3oc(Cc4ccc(Cl)cc4)nc3c2)CC1", "activity change, negative = inhibition": 5.32}
{"molecule": "C/C(=N\\NC(=O)CSc1nc2ccccc2c(=O)n1-c1ccccc1C)c1cccs1", "activity change, negative = inhibition": 16.2}
{"molecule": "CCN(CC)c1ccc(C(=O)N/N=C(\\C)c2cccc(OC)c2)cc1", "activity change, negative = inhibition": -41}
{"molecule": "O=C(CCN1CCN(c2ccccc2)CC1)NNC(=S)Nc1ccccc1", "Potency": "10 µM (active)"}
{"molecule": "Clc1ccc(-c2nnc(SCc3nc4ccccc4s3)o2)cc1", "activity change, negative = inhibition": 25.3}
{"molecule": "O=C(CSc1nnc(-c2ccccc2O)o1)NC1CCCCC1", "activity change, negative = inhibition": -37.3}
